Most compounds without a hit are left out; they make up all but 2.3% or so of the library.
aSyn rescue: qHTS of alpha-syn Inhibitors; Potency, µM (doses to about 46.1 µM), inactives show top-dose growth rescue (activation), actives largely listed as activators; actives 0.14% (n = 370,000); Yeast expressing alpha-synuclein, growth rescue, BacTiter-Glo, 24 h; also: potency is read from the fitted curve at half-maximal effect; % of control where 0% means no effect; nearly all actives have a fitted effect of over 65% in size
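Screening used galactose-induced yeast with toxic alpha-synuclein levels, exposed to compound for 24 hr at 30 deg C. Cell growth, read with BacTiter-Glo luminescence, gave the measured signal.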
FUS yeast rescue: qHTS for Suppressors of FUS Proteinopathy: Primary screen using FUS-linked yeast assay | S. cerevisiae FUS-expressing, growth rescue, OD600, 24 h | Potency, µM (titrated, usually from 76.6 µM), hits mostly activators | actives 0.24% (n = 390,000);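 also: potency is read from the fitted curve at half-maximal effect; plate controls were DMSO vehicle for no effect and reference control for full effect; nearly all actives have a fitted effect of over 55% in size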
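S. cerevisiae expressing FUS from galactose induction served as the toxicity model. Growth after 24hr at 30C, read as absorbance at 600 nm, indicates suppression of toxicity; compounds dosed at several concentrations.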
CCT chaperon mod: High-Throughput Screening for Modulators of Cytosolic Chaperonin Activity. purified chaperonin ATPase assay, HTRF ADP detection, 30 min. actives 0.3% (n = 360,000). activity change, % (test concentration not listed), hits read low; in the data active = activity change below about -30%; also: % is scaled to controls: 0 for no effect and ±100 for the full control effect
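First, chaperonin was dispensed at 40 nM or 20 nM final depending on batch activity. Next, compounds were pinned at 76 uM and ATP added at 10 uM. After 30 min at 37 °C, ADP detection reagents ran 30 min at ambient temperature.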
TDP-43 yeast inh: qHTS of TDP-43 Inhibitors; Potency, µM (highest dose often 46.1 µM), for the others: top-dose growth rescue (activation), usual class: activators; actives 1.8% (n = 410,000); TDP-43 expressing yeast growth rescue, BacTiter-Glo, 24 h; also: potency is read from the fitted curve at half-maximal effect; % of control where 0% means no effect; nearly all actives have a fitted effect of over 50% in size
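Yeast cells expressing TDP-43 under galactose induction are exposed to compounds for 24 hr at 30 deg C. BacTiter-Glo luminescence measures growth, so protective compounds score as activators.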
MmCpn inh: Inhibitors of TCP-1 ring complex (TRiC) of Methanococcus maripaludis (MmCpn): qHTS; Chaperonin Mm-Cpn (Methanococcus maripaludis); AID 504842, 2011; actives 0.031% (n = 330,000); Potency, µM (highest dose often 76.9 µM), inactives show top-dose activity, negative = inhibition, usual class: inhibitors; purified Mm-Cpn ATPase, ADP Transcreener TR-FRET; also: potency is read from the fitted curve at half-maximal effect; % is scaled to controls: 0 for no effect and ±100 for the full control effect; nearly all actives have a fitted effect of over 80% in size
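Inhibition of chaperonin ATP hydrolysis is measured as reduced ADP production, detected by competitive TR-FRET in which signal falls with ADP. Final enzyme 25 nM and ATP 10 uM, reacted 30 min at 37°C.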
Abeta yeast res: qHTS for compounds that reverse cellular toxicity of Amyloid beta (A-beta) peptide in yeast: Primary Screen | Potency, µM (doses to about 46.1 µM), most hits filed as activators | AID 1347071, 2019 | actives 0.063% (n = 410,000) | yeast expressing A-beta42, growth rescue, OD600, 48 h; response scale: 0% DMSO, 100% iron-clioquinol control; also: potency is read from the fitted curve at half-maximal effect; nearly all actives have a fitted effect of over 55% in size
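Growth rescue measured by 600 nm absorbance after 48 h yeast culture at 30 C with compound. Values normalized between DMSO and an equimolar ferric chloride plus clioquinol control.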
The depositor's hits bear a star; [ ] = another dose, or the depositor's remark. Unless noted, calls follow the shape of the dose curve; as a rule, active = well fitted curve in the direction sought with a large enough effect; inconclusive = small, poorly fitted or top-dose-only effect, or another doubt; inactive = no such curve, though single readings can be large; an effect the other way counts as inactive or inconclusive.

Screening O=C(CCl)N1N=C(c2cccs2)CC1c1ccco1 (configuration not stated) returned aSyn rescue 9%, FUS yeast rescue inactive, CCT chaperon mod 1, TDP-43 yeast inh 22µM*, MmCpn inh 0% and Abeta yeast res inactive.
Screening NC(=S)NN=C(c1ccccc1)c1ccccc1 returned aSyn rescue -22%, FUS yeast rescue inactive, CCT chaperon mod -2, TDP-43 yeast inh 13µM*, MmCpn inh 1% and Abeta yeast res inconclusive.
Screening C=CCOC(=O)N[C@@H](c1coc2ccccc2c1=O)[C@@H](C)/C=C/CC(=O)OC returned FUS yeast rescue inactive.
COCCn1c(=S)[nH]c2cc(C(=O)N3CCN(Cc4ccccc4)CC3)ccc2c1=O was read as aSyn rescue 1%.
For COC(=O)c1ccc(N2C(=O)CC(N(C)Cc3ccccc3)C2=O)cc1 (configuration not stated) the results were aSyn rescue -32%, FUS yeast rescue inactive, CCT chaperon mod -3, TDP-43 yeast inh 7.1µM*, MmCpn inh 1% and Abeta yeast res inactive.
For O=C(C(=O)N1CCN(c2ccccc2Cl)CC1)c1c[nH]c2ccccc12 the results were aSyn rescue 18µM*, FUS yeast rescue inactive, CCT chaperon mod 2, TDP-43 yeast inh 22µM* and MmCpn inh -1%.
`CCCCOC(=O)Nc1ccc(S(=O)(=O)Nc2ccc([N+](=O)[O-])cc2)cc1` gave aSyn rescue -2%, CCT chaperon mod 0, TDP-43 yeast inh -15%, MmCpn inh -1% and Abeta yeast res inactive.
Screening COc1cccc(-c2cc(C(=O)N3CCCc4ccccc43)no2)c1 returned aSyn rescue -1%, FUS yeast rescue inactive, CCT chaperon mod 1, TDP-43 yeast inh 24%, MmCpn inh 1% and Abeta yeast res inactive.
N#Cc1nc(-c2ccccc2)cc(-c2ccccc2)n1 was read as aSyn rescue -2%.
`CS(=O)(=O)N1CCN(/[N+]([O-])=N/Oc2ccc([N+](=O)[O-])cc2[N+](=O)[O-])CC1` gave aSyn rescue -46%.
`COc1ccc(C(=O)N/N=C(\c2ccccc2)c2ccccn2)cc1` gave aSyn rescue -25%, CCT chaperon mod -3, TDP-43 yeast inh 22µM*, MmCpn inh -4% and Abeta yeast res inactive.
`CCCCCc1ccc(OCCCC[n+]2ccccc2)c(CCCCC)c1` gave aSyn rescue -38%, FUS yeast rescue inactive, CCT chaperon mod 0, TDP-43 yeast inh inconclusive, MmCpn inh 2% and Abeta yeast res inactive.
COc1ccccc1N1CCN(S(=O)(=O)c2ccc(-c3ccno3)cc2OC)CC1 was read as FUS yeast rescue inactive, TDP-43 yeast inh 13µM* and Abeta yeast res inactive.
Screening COc1cc(C2C(C(=O)c3cc4ccccc4o3)=C(O)C(=O)N2CCN2CCOCC2)ccc1OCCC(C)C (configuration not stated) returned aSyn rescue 3%, FUS yeast rescue 28µM*, CCT chaperon mod -1, TDP-43 yeast inh 11%, MmCpn inh -6% and Abeta yeast res inactive.
For Oc1ccccc1-c1cc(-c2cccc(F)c2)n[nH]1 the results were aSyn rescue 2%, FUS yeast rescue inactive, CCT chaperon mod -1, TDP-43 yeast inh 3.2µM*, MmCpn inh 0% and Abeta yeast res inactive.
For COC(=O)/C=C1\S/C(=N\N=C\CC(=O)OC)NC1=O the results were aSyn rescue -11%, FUS yeast rescue 32µM*, CCT chaperon mod -1, TDP-43 yeast inh -7%, MmCpn inh -1% and Abeta yeast res inconclusive.
For COc1ccc(S(=O)(=O)Nc2ccc3c(c2)C(=O)N([C@H](C)CO)C[C@H](C)[C@@H](CN(C)C(=O)Nc2ccc(F)cc2)OCCCC[C@H](C)O3)cc1 the results were aSyn rescue 2%, FUS yeast rescue 25µM*, CCT chaperon mod 0, TDP-43 yeast inh 1% and Abeta yeast res inactive.
For Cc1ccc(S(=O)(=O)N2CCN(c3nc(-n4c(=O)[nH]c5ccccc54)nc4ccccc34)CC2)cc1 the results were aSyn rescue 0%.
`OC(c1ccccc1)c1nc(-c2ccc(Cl)cc2)cs1` (configuration not stated) gave aSyn rescue inconclusive, FUS yeast rescue inactive, CCT chaperon mod -4, TDP-43 yeast inh 35µM* and Abeta yeast res inactive.
Screening COc1ccc(C=O)cc1COc1ccc2c(c1)OCO2 returned aSyn rescue 5%, FUS yeast rescue inactive, CCT chaperon mod -4, TDP-43 yeast inh 14µM*, MmCpn inh 1% and Abeta yeast res inactive.
Screening O=C(Nc1ccc(Br)cc1Cl)c1cnn2c1NC(=C1CC1)C=C2C(F)F returned aSyn rescue -6%.
For O=C(Nc1ccncc1)c1cnn2c1NC(=C1CC1)C=C2C(F)F the results were aSyn rescue 9%.
`CC(C)NC(=O)C1CCN(c2cncnc2)CC1` gave FUS yeast rescue inactive.
For COc1ccc(CCNC(=O)CCCCn2c(=O)c3ccccc3n(Cc3ccc(Cl)cc3)c2=O)cc1OC the results were FUS yeast rescue inconclusive, TDP-43 yeast inh 25% and Abeta yeast res inactive.
COc1ccc(-c2coc3c(C(=O)Nc4cccc(C(C)=O)c4)cccc23)c(C)c1 was read as aSyn rescue -6%, FUS yeast rescue inactive, CCT chaperon mod 1, TDP-43 yeast inh 7% and Abeta yeast res inactive.
Screening CN(C)c1ccc(-c2ccc(CCO)cc2)cc1 returned aSyn rescue 1%.
For OC(C[n+]1ccccc1Cl)c1ccccc1 (configuration not stated) the results were aSyn rescue 3%.
`O=C(O)Cn1c(-c2cccs2)cc2cc(Cl)ccc21` gave FUS yeast rescue inactive, TDP-43 yeast inh 18µM* and Abeta yeast res inactive.
